Survival enhancement data for 34 compounds are collected here from PubChem BioAssay AID602274 (Sanford-Burnham Center for Chemical Genomics, 2012).

Out of some 360,000 compounds screened, about 160 (0.044%) were called active. The sample holds actives, similar compounds and a random draw of the others, so the mix is not that of the screen. No stated cut-off is given here; in the data, active means survival enhancement above about 18%; inactive means the rest.

The nature of this test: enhancers of single-cell hiPSC survival, primary screen, ATPlite luminescence (AID 602274).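 Further: cells exposed to compounds for 16 hours before the ATP read.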 To be noted: at 20 µM, hits give high values, 100% = ROCK inhibitor wells, 0% = DMSO. (Cellular ATP, detected with luciferase, serves as a proxy for viable cell number.)
Regarding `CCCCSc1nnc2c(n1)OC=Nc1ccccc1-2`, the survival enhancement is 1% (inactive).

On to `Cc1ccc2c(c1)nnc1nnc(SCC(=O)O)n12`, for which the survival enhancement was -0.2% (inactive).

With `CC1CCCCC12NC(=O)N(CC(=O)N1CCN(c3ccccc3)CC1)C2=O` (centres undefined), the survival enhancement was -0.5% (inactive).

With `O=C(NCc1ccccc1CN1CCCC1)c1cccc(S(=O)(=O)Nc2ccc(F)cc2)c1`, the survival enhancement is -0.3% (inactive).

Consider `O=C(O)c1ccc([N+](=O)[O-])cc1Sc1ccsc1`, for which the survival enhancement is 6.3% (inactive).

As for `CN1CCN(C(=O)c2ccc(-c3cc4nc(NCc5cccnc5)n(C)c(=O)c4s3)cc2)CC1`, the survival enhancement was -0.7% (inactive).

Take `CC1(C)COC(c2cccn2Cc2ccccc2Cl)=N1`: the survival enhancement was 4.1% (inactive).

In the case of `CN1C(=O)[C@H]2[C@@H](C3CC3)N3C(=O)CN(Cc4ccccc4)C(=O)[C@@]3(C)[C@H]2C1=O`, the survival enhancement was -2.2% (inactive).

As for `O=C1CC2(CCCC2)C(=O)N1CN1CCN(S(=O)(=O)c2ccc(F)cc2F)CC1`, the survival enhancement is -0.8% (inactive).

As to `O=C(NN=Cc1ccccc1O)C(=O)NN=Cc1ccccc1O`, the survival enhancement was -1.8% (inactive).

As for `O=C(Nc1cccnc1)c1ccc(Cl)cc1[N+](=O)[O-]`, the survival enhancement is -1.2% (inactive).

As to `N#Cc1ccccc1Sc1ccccc1C(=O)OCC(=O)NC1CCCCC1`, the survival enhancement is 1% (inactive).

Regarding `COc1ccc(C(C#N)(CC(=O)O)c2cnccn2)cc1OC` (centres undefined), the survival enhancement was 27% (active).

As to `C=CC(COCc1ccccc1)N(CC(=O)OC)S(=O)(=O)c1cc(Br)ccc1OC` (centres undefined), the survival enhancement was -0.4% (inactive).

For `Cc1nc(C(F)(F)F)ccc1C(=O)N1CCC1(C)C(=O)NS(=O)(=O)c1ccc(F)cc1F` (centres undefined), the survival enhancement is -1.2% (inactive).

In the case of `O=c1[nH]cccc1-c1nc2ccccc2n1Cc1ccc(Cl)cc1`, the survival enhancement is 1.9% (inactive).

On to `CC(=O)OCCN(CCCn1c(-c2ccncc2)nc2ccccc21)c1nc(-c2ccc(C)cc2)cs1`, for which the survival enhancement is 0.8% (inactive).

As to `O=C(O)c1ccc(-n2cccc2)cc1O`, the survival enhancement is -3.7% (inactive).

With `COc1cc(OC)cc(C(=O)Nc2ncc3c(n2)CC(C)(C)CC3=O)c1`, the survival enhancement is 1.7% (inactive).

On to `Cc1cccc(C(=O)Nc2ccccc2C(=O)NCc2cccnc2)c1`, for which the survival enhancement was 7.7% (inactive).

Consider `CN(C)S(=O)(=O)c1ccc(N2CCCC2)c(C(=O)Nc2ccc(Br)cc2F)c1`, for which the survival enhancement was -0.6% (inactive).

As to `N#C/C(=C(\O)C(F)(F)F)c1nnc2n1CCCCC2`, the survival enhancement was 2% (inactive).

Turning to `CC(=O)c1cnn(-c2cc(Oc3ccc(F)cc3)ncn2)c1C`, the survival enhancement is 2.8% (inactive).

As for `O=C(Nc1ccc(N2CCOCC2)nc1)c1c(F)cccc1F`, the survival enhancement was -0.6% (inactive).

For the compound `N#C/C(=C(\O)CCl)c1nnc2n1CCCCC2`, the survival enhancement was 2.8% (inactive).

`CC(=NCc1ccc2c(c1)OCO2)C1=C(O)c2ccccc2C1=O`: the survival enhancement is 2.2% (inactive).

As for `CCOC(=O)C1(Cc2cccc(OC)c2)CCCN(S(=O)(=O)c2cccnc2)C1` (centres undefined), the survival enhancement was 1.2% (inactive).

As to `COc1cccc(CNC(=O)CCN2C(=S)NC(C)(C)CC2C)c1` (centres undefined), the survival enhancement was -0.7% (inactive).

Regarding `COc1ccc(C(C(=O)NCc2ccccc2)N(Cc2cccs2)C(=O)c2cnccn2)cc1` (centres undefined), the survival enhancement is 6.6% (inactive).

Consider `CC(CCc1ccc(O)cc1)NCc1ccc(Cl)cc1Cl` (centres undefined), for which the survival enhancement was 0.5% (inactive).

With `COc1ccc(-c2ccc(CNCCCN3CCOCC3)o2)cc1Cl`, the survival enhancement was -1.8% (inactive).

For the compound `COc1ccc(CCNC(=O)CN2C(=O)COc3ccc(S(=O)(=O)N4CCCC4)cc32)cc1OC`, the survival enhancement was 0.4% (inactive).

Consider `Cc1ccc2cccc(S(=O)(=O)N3CCN(c4ccccc4F)CC3)c2n1`, for which the survival enhancement was 0% (inactive).

For `O=C(OCCN1C(=O)c2ccccc2C1=O)[C@@H]1CC(O)CN1S(=O)(=O)c1ccccc1[N+](=O)[O-]` (some centres undefined), the survival enhancement is -1.2% (inactive).
